In PubChem BioAssay (Tox21):
Results filed as inconclusive are left out. Activity calls are given as the source filed them. Calls follow the shape of the dose curve; as a rule, active = well fitted activation curve with a large enough effect in the repeat runs; inconclusive = weak or mixed curves, or effect the other way; inactive = no such curve, though single readings can be large or run the other way.

Test: qHTS assay to identify small molecule agonists of the estrogen related receptor signaling pathway with the pleiotropic PPARgamma coactivator (PGC) from Tox21 10K library (AID 1224842); also: nearly all actives have a fitted effect of over 15% in size
Settings: PGC/ERR reporter cell line, luciferase ONE-Glo, 18 h; series mostly up to 92.4 µM
Description: National Center for Advancing Translational Sciences [NCATS] NIH Chemical Genomics Center [NCGC] U.S. Environmental Protection Agency [EPA] National Institutes of Environmental Health Sciences [NIEHS] National Toxicology Program [NTP] Assay overview: Estrogen related receptors (ERRs), the first orphan nuclear receptors discovered, play an important role in the control of cellular energy metabolism. ERRs are required for high-energy production in response to the environmental challenges. The pleiotropic PPARgamma coactivator (PGC) is a major partner of ERR and a key regulator in energy homeostasis. Together they have been implicated in the etiology of metabolic disorders such as Type 2 diabetes and metabolic syndrome. ERR-alpha was also identified as an adverse marker for breast cancer progression; ERR-alpha-positive tumors have a poor prognosis. To screen and to identify environmental compounds that perturb the PGC/ERR signaling pathways could provide valuable information for potential therapeutic or preventive measures in the treatment of metabolic disease. For identifying PGC/ERR agonists, PGC/ERR cell line (provided by NTP) has been used to screen Tox21 10K library.
Assay Protocol Summary: The PGC/ERR cells were dispensed at 2,000 cells/5 ul/well in 1536-well white plates using a Multidrop dispenser. After the assay plates were incubated at a 37 C/5% CO2 incubator for 6 hours, 23 nL of compounds dissolved in DMSO, positive and negative controls or DMSO only was transferred to the assay plate by a pin tool. The plates were incubated at 37 C for 18 hours. 4 ul/well of One-Glo reagent was added into the assay plates using a Flying Reagent Dispenser. After 30-minute incubation at room temperature, the luminescence intensity in the plates was measured using a ViewLux plate reader.

| SMILES | outcome |
| --- | --- |
| O=C(O)CCCC[C@@H]1SC[C@@H]2NC(=O)N[C@@H]21 | inactive |
| N[C@@H](Cc1cc(I)c(Oc2cc(I)c(O)c(I)c2)c(I)c1)C(=O)O | inactive |
| COc1ccc(Nc2ccccc2)c(C)c1 | inactive |
| C=C(C)C(=O)O[C@H]1C[C@@H]2CC[C@@]1(C)C2(C)C | inactive |
| COS(C)(=O)=O | inactive |
| OC[C@H]1O[C@@](CO)(O[C@H]2O[C@H](CO)[C@@H](O)[C@H](O)[C@H]2O)[C@@H](O)[C@@H]1O | inactive |
| Fc1ccc(Br)cc1 | inactive |
| Nc1cc([N+](=O)[O-])ccc1O | inactive |
| CC[C@H](C)C(=O)O[C@H]1C[C@@H](C)C=C2C=C[C@H](C)[C@H](CC[C@@H]3C[C@@H](O)CC(=O)O3)[C@H]21 | inactive |
| CCC(O)OC(O)CC (configuration not stated) | inactive |
| CSCCC=O | inactive |
| CC1=C(C)S(=O)(=O)CCS1(=O)=O | inactive |
| O=C(CC(C(=O)OC1CCCCC1)S(=O)(=O)O)OC1CCCCC1 (configuration not stated) | inactive |
| CCCCC(CC)COC(=O)C(C#N)=C(c1ccccc1)c1ccccc1 (configuration not stated) | inactive |
| O=C(O)c1ccccc1C(c1ccc(O)cc1)c1ccc(O)cc1 | inactive |
| O=P(OC(CCl)CCl)(OC(CCl)CCl)OC(CCl)CCl | inactive |
| CCCCCCCCCCCCCCCO | inactive |
| Nc1ccccc1[N+](=O)[O-] | inactive |
| OCC(CO)(CBr)CBr | inactive |

| SMILES | outcome |
| --- | --- |
| CCC(O)OCCCOC (configuration not stated) | inactive |
| CN(C)CCOCCN(C)C | inactive |
| Cc1cccc(O)c1 | inactive |
| COCCCOc1ccnc(CS(=O)c2nc3ccccc3[nH]2)c1C (configuration not stated) | inactive |
| CCCCC(CC)COC(=O)CS (configuration not stated) | inactive |
| CC(C)(N)CO | inactive |
| CC(=O)CC(=O)Nc1ccccc1C | inactive |
| CCc1cccc(C)c1N | inactive |
| ON=C1CCCCC1 | inactive |
| O=C(Oc1ccccc1)c1ccccc1 | inactive |
| OCCOCCOCCO | inactive |
| CC(C)CC(=O)CC(C)C | inactive |
| Cc1cccnc1 | inactive |
| CN(C)CCCN | inactive |
| C[C@H]1C[C@@H]2[C@H]([C@@H](O)C[C@@]3(C)[C@H]2CC[C@]3(O)C(=O)CO)[C@@]2(C)C=CC(=O)C=C12 | inactive |
| CCCCCCCCCCCCc1ccccc1 | inactive |
| c1ccc2c(c1)ccc1ccccc12 | inactive |
| O=c1[nH]nnc2ccccc12 | inactive |
